Experimental findings from PubChem BioAssay (Tox21) are described below.

Where “and” joins values, the source holds several entries; their conditions need not be identical. Equal entries are not always repeated. Inconclusive results are not listed. A structure can be active in one record and inactive in another. Calls of active or inactive are those of the source. Calls come from the whole dose curve; as a rule, active = well fitted inhibition curve with a large enough effect in the repeat runs; inconclusive = weak or mixed curves; inactive = no such curve, though single readings can be large or run the other way.
% is set by controls: 0 for no effect and ±100 for the full control effect; potency is the fitted concentration of half-maximal effect.

Chain of Cytochrome P450 2C9 (Homo sapiens) (P11712 whole entry, looked up): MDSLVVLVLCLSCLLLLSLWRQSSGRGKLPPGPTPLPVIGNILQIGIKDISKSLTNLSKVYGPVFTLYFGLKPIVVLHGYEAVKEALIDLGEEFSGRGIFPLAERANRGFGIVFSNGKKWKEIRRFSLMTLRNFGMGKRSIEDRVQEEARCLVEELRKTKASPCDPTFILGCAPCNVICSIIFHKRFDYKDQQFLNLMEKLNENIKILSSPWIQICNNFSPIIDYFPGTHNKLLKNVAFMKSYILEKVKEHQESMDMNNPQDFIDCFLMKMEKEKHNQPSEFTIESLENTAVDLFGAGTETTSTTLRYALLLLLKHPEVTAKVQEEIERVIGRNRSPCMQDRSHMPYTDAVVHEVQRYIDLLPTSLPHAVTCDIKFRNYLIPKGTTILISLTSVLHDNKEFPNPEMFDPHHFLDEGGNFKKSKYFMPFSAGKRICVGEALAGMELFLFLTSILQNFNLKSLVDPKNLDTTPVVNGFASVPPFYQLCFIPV

In the experiment the target is Cytochrome P450 2C9 (Homo sapiens) (UniProt P11712). In words: Cytochrome P450 Family 2 Subfamily C Member 9 (CYP2C9) small molecule antagonists: luciferase reporter qHTS assay (AID 1671198). Note: nearly all actives have a fitted effect of over 50% in size. As to conditions: P450-Glo CYP2C9 enzyme assay, luciferin luminescence; series mostly up to 115 µM; activity change, negative = inhibition: at the top concentration. An excerpt:
U.S. Tox21 Program National Center for Advancing Translational Sciences [NCATS] U.S. Environmental Protection Agency [EPA] National Institutes of Environmental Health Sciences [NIEHS] National Toxicology Program [NTP] U.S. Food and Drug Administration [FDA] Tox21 Assay Overview: Cytochrome P450 (CYP) enzymes are membrane-bound hemeproteins that play a key role in metabolism of drugs and xenobiotics. Evaluation of the effect of chemicals on CYP isozymes is useful to minimize the adverse drug reactions and toxicities in drug development process. Tox21 chemicals were tested for their effect on CYP enzyme activities by using P450-Glo (TM) screening systems (Promega Corporation, Madison, WI). These systems provide a luminescent method containing proluciferin substrates and are converted to luciferin products by CYP isozymes. The luciferin products formed are detected with a luciferin detection reagent, and the amount of light produced is proportional to CYP activity. P450-Glo (TM) CYP2C9 screening system (Catalog. No. V9790) was used to detect the compounds that interfere in CYP2C9 activity.
Tox21 Assay Protocol Summary: Two ul of enzyme-substrate mix was dispensed into medium binding white/solid 1536-well plates (Greiner Bio-One North America Inc., Monroe, NC) using a BioRaptr Flying Reagent Dispenser (FRD, Beckman Coulter, Brea, CA). […] The assay plates were incubated at room temperature for 10 min. Then 2 ul of NADPH regeneration solution was added to each well of the assay plates using an FRD and incubated at 37C for 1 h. The reaction was stopped by adding 4 ul of detection reagent using an FRD and after 20 min incubation at room temperature the luminescence signal was measured using a ViewLux plate reader (Perkin Elmer, Shelton, CT). Data were expressed as relative luminescence units.
`CC(=O)Oc1ccc(C)cc1`: the Potency result was “inactive”.
On to `CCOC(=O)n1ccn(C)c1=S`, for which the “activity change, negative = inhibition” value was 7.5% [at 53 µM] (inactive).
With `CC1(C)NC(=O)NC1=O`, the “activity change, negative = inhibition” value is 0.229% (inactive).
The same measure, in the same setting: in the case of `CCCOC(=O)c1ccccc1` it was -2.64% [at 53 µM] (inactive).
Consider `O=C1C(c2[nH]c3ccccc3c2O)=Nc2ccccc21`, for which the Potency entry was “inactive”.
Still for that read-out and setting: in the case of `O=C(O)c1ccc(C(=O)O)c(C(=O)O)c1` it was “inactive”; in that of `CNC(=O)Oc1ccc2c(c1)[C@]1(C)CCN(C)[C@@H]1N2C`, 71 µM (active) and inactive.
In the case of `c1ccc(Oc2ccccc2)cc1`, the “activity change, negative = inhibition” value was -16.9% (inactive).
`C=CC(C)CCCC(C)(C)O` (stereo not given): the Potency entry is “inactive”.
For the compound `CCOC(=O)c1ccc(N)cc1`, the Potency was 35.6 µM (active).
The same measure, in the same setting: the same measure for `CC(CCl)OP(=O)(OC(C)CCl)OC(C)CCl` (stereo not given): 40 µM (active) and 59.5 µM (active); for `CCCCC(C=O)CC` (stereo not given): “inactive”; for `CCOCC(=O)O`: “inactive”.
Regarding `CN1C(=O)CC[C@H]1c1cccnc1`, the Potency result was “inactive”.
Consider `C[C@]12CCC(=O)C=C1CC[C@@H]1[C@@H]2[C@@H](O)C[C@@]2(C)[C@H]1CC[C@]2(O)C(=O)CO`, for which the Potency result was “inactive”.
As to `NC(=S)NNC(N)=S`, the Potency was 35.6 µM (active).
Regarding `CC(C)(Oc1ccc(CCNC(=O)c2ccc(Cl)cc2)cc1)C(=O)O`, the Potency was 28.3 µM (active) and 13.8 µM (active).
Same read-out and setting: the same measure for `c1ccc2c(c1)Cc1ccccc1-2`: “inactive and 39.9 µM (active)”.
For the compound `CC(C)OP(=O)(CP(=O)(OC(C)C)OC(C)C)OC(C)C`, the “activity change, negative = inhibition” value is -9.39% [at 53 µM] (inactive).
`CC(=O)OCc1ccco1`: the “activity change, negative = inhibition” value is -8.85% (inactive).
Consider `NCCN1CCNCC1`, for which the Potency entry is “inactive”.
`COC(=O)CCCC(=O)OC`: the “activity change, negative = inhibition” value is 3.99% (inactive).
With `CCCCCCCCCCCC(=O)OC`, the Potency result was “inactive”.
`CC(=O)OC1CC(C)OC(C)O1` (stereo not given): the “activity change, negative = inhibition” value was -30.1% (inactive).
On the same count and under the same terms, the same measure for `CCCCCCCO`: -21.4% (inactive).
`Brc1ccc(Br)c(Br)c1`: the Potency result is “inactive”.
Regarding `C=CCCCCCCCCC(=O)O`, the Potency was 39.9 µM (active).
Take `CC(C)c1cccc(C(C)C)c1`: the “activity change, negative = inhibition” value is -19.5% (inactive).
Regarding `C=C(C)C(=O)OCC(C)C`, the “activity change, negative = inhibition” value is 0.787% (inactive).
As to `O=C1CCCC1`, the Potency result is “inactive”.
Consider `COc1ccc(OC)cc1`, for which the “activity change, negative = inhibition” value is -9.92% (inactive).
As for `CC1(C)OC[C@@H]2O[C@@]3(C(=O)O)OC(C)(C)O[C@H]3[C@@H]2O1`, the Potency entry was “inactive”.
Turning to `CC(C)CC(=O)CC(C)CC(C)C` (stereo not given), the “activity change, negative = inhibition” value is -14% (inactive).
`CC(C)OC(=O)COc1ccc(Cl)cc1Cl`: the Potency was 35 µM (active) and 35.6 µM (active).
Take `CCCCCCCCCCO`: the “activity change, negative = inhibition” value was -18.5% (inactive).
For the compound `N[C@H](Cc1c[nH]c2ccccc12)C(=O)O`, the “activity change, negative = inhibition” value was -15% (inactive).
With `O=C(O)c1ccccc1C(=O)O`, the Potency entry was “inactive”.
`N#Cc1ccccc1`: the Potency entry was “inactive”.
Same read-out and setting: the same measure for `CC(C)CC(C)O` (stereo not given): “inactive and 31.7 µM (active)”.
For the compound `COc1ccc(CCC(C)=O)cc1`, the “activity change, negative = inhibition” value was -3.5% [at 53 µM] (inactive).
